Dicer processing – inhibitors of human Dicer processing of pre-microRNA; cat-ELCCA pre-miR-21 Dicer processing, chemiluminescence; stronger effect = higher value; z-score at 25 µM; actives 6% (n = 47,000); AID 1347074; in the data active = z-score above about 3, passing the limit was not always enough;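 also: plate controls were vehicle for no effect and no enzyme for full effect; higher signal means more uncleaved substrate so more Dicer inhibition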
* marks the source's active call; other numbers are inactive results. Shown is part of a subset that was picked to be rich in hits.

What do the screens show for `Cc1ccc(OC(=O)c2ccc(Cl)cc2[N+](=O)[O-])c([N+](=O)[O-])c1`?
Dicer processing: 2.5

What do the screens show for `COc1cc2c(cc1OC)C(c1ccccc1N)=NCC2`?
Dicer processing: -2.9

Results for CC(C)OC(=O)Cn1c(=O)oc2ccccc21 ?
Dicer processing: 4*

How did O=C1C=C(NCc2ccccc2)CC(c2ccc(Cl)cc2)C1 (stereo unspecified) do in these assays?
Dicer processing: 0.83

How did CC(=O)Nc1cc2cc([N+](=O)[O-])ccc2oc1=O do in these assays?
Dicer processing: -0.4

Results for COc1ccc(OCC(O)CNC(=O)Nc2ccc(OCc3ccccc3)cc2)cc1 (stereo unspecified) ?
Dicer processing: -0.86

What do the screens show for `C=CCOc1cccc(C2c3c(oc4ccc(F)cc4c3=O)C(=O)N2Cc2ccc3c(c2)OCO3)c1` (stereo unspecified)?
Dicer processing: -1.8

Results for CC1=CC(C)C2COC(c3ccccc3O)C1C2 (stereo unspecified) ?
Dicer processing: 0.99

How did Cc1ccc(S(=O)(=O)Nc2ccc(O)c(S(=O)(=O)c3ccc(C)cc3)c2)cc1 do in these assays?
Dicer processing: 4*

Results for CC12CN3CC(C)(CN(C1)C3c1ccccc1O)C2=O (stereo unspecified) ?
Dicer processing: 0.18

Results for O=CN(O)CCCP(=O)(O)O ?
Dicer processing: 0.67

Results for Cc1ccc(NNC(=O)c2ccc(F)cc2F)cc1Cl ?
Dicer processing: -5.7

How did CC1(C)Cc2c(sc3ncn4nc(-c5ccncc5)nc4c23)CO1 do in these assays?
Dicer processing: 3.1*

How did O=C(N/N=C/C=C/c1ccccc1)c1ccccc1CO do in these assays?
Dicer processing: -0.91

What do the screens show for `S=C(Nc1ccc2[nH]ccc2c1)Nc1ccccc1N1CCOCC1`?
Dicer processing: 4.6*

Results for O=C(Nc1ccc(F)cc1)C1Sc2nnc(-c3ccccc3)n2NC1c1ccc(F)cc1 (stereo unspecified) ?
Dicer processing: 0.62

What do the screens show for `O=[N+]([O-])c1ccsc1Sc1ccc(Cl)cc1`?
Dicer processing: -1.3

Results for CC(C)Oc1ccc(C2Nc3ccccc3NC3=C2C(=O)CC(C)(C)C3)cc1 (stereo unspecified) ?
Dicer processing: -1.9

What do the screens show for `CCc1ccc2[nH]c(C(=O)NCCN3CCOCC3)cc2c1`?
Dicer processing: -1.8

Results for O=[N+]([O-])c1cc(C(F)(F)F)ccc1Oc1ccc(SC(F)(F)F)cc1 ?
Dicer processing: -0.52

What do the screens show for `N#CCC(=O)NNC(=S)Nc1ccccc1`?
Dicer processing: -1.2

Results for Cc1ccc(OCCN2C(=O)C(=O)c3cc(C)ccc32)cc1 ?
Dicer processing: 3.1*

What do the screens show for `O=C(O)C1CC(=O)N(Cc2ccco2)C1` (stereo unspecified)?
Dicer processing: 0.7

Results for Clc1ccc(CN2CCN(C3CCCC3)CC2)cc1 ?
Dicer processing: 1.1

What do the screens show for `C#CCSc1ccccc1C1=NCCCN1`?
Dicer processing: 0.68

What do the screens show for `O=C(COc1ccccc1)NC1C(=O)N2C(C(=O)O)=C(Cl)CSC12` (stereo unspecified)?
Dicer processing: -0.43

Results for CCc1cc2c(=O)c(-c3nc4ccccc4[nH]3)coc2c(CN2CCC(C)CC2)c1O ?
Dicer processing: 4.9*

Results for c1ccc2c(c1)CCCc1cc(NCCN3CCOCC3)nnc1-2 ?
Dicer processing: 0.37

What do the screens show for `COC(=O)C1CCN(C(=O)C2c3ccccc3Oc3ccccc32)CC1`?
Dicer processing: 5*

Results for O=C(Nc1ccc(F)cc1F)c1cc(Cl)c(-n2cccc2)c(Cl)c1 ?
Dicer processing: 0.09

How did O=C(CSc1nnc(-c2ccccc2O)o1)c1ccccc1 do in these assays?
Dicer processing: -0.13

What do the screens show for `Cc1ccc(SC(=O)N2CCOCC2)cc1`?
Dicer processing: -0.58

What do the screens show for `Cc1ccc(NC(=O)CC(C)CC(=O)O)cc1` (stereo unspecified)?
Dicer processing: 1.2

What do the screens show for `Cc1nc2nc(C(C)C)cc(=O)n2[nH]1`?
Dicer processing: 0.94

What do the screens show for `Cc1cccc(Nc2ccc(-n3ccnc3)nn2)c1`?
Dicer processing: -2

What do the screens show for `COc1cc(C)c(Cl)cc1S(=O)(=O)n1ccnc1C(C)C`?
Dicer processing: 0.84

Results for CC1CCC(C)(C)CN(c2ccc(C(F)(F)F)cc2[N+](=O)[O-])C1 (stereo unspecified) ?
Dicer processing: -0.85

Results for COc1ccc2c(c1)c(=O)oc1c(C)c(OC(C)C(=O)O)ccc12 (stereo unspecified) ?
Dicer processing: -0.4

Screens as filed in PubChem.
